Inconclusive results are not listed. Activity calls are given as the source filed them. Calls come from the whole dose curve; as a rule, active = well fitted curve in the direction sought with a large enough effect; inconclusive = small, poorly fitted or top-dose-only effect, or another doubt; inactive = no such curve, though single readings can be large; an effect the other way counts as inactive or inconclusive.
What was measured:
CAOV3 = assay: Primary qHTS to identify gynecologic anti-cancer compounds using libraries of approved drugs and bioactive compounds (AID 1345084); conditions: Gynecologic cancer cell panel viability, ATPlite luminescence, 48 h; series mostly up to 57.5 µM; note: nearly all actives have a fitted effect of over 55% in size
Procedure, shortened: (§1)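 Luminescence from the ATPlite ATP-monitoring reagent indicates viable cell number; lower signal means cytotoxicity. Cells received compound 16 h after seeding and were exposed for 48 h across five concentrations.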

Es-2 = assay: as above; conditions: Gynecologic cancer cell panel viability, ATPlite luminescence, 48 h; series mostly up to 57.5 µM
Procedure, shortened: as §1

HeLa = assay: as above; conditions: Gynecologic cancer cell panel viability, ATPlite luminescence, 48 h; series mostly up to 57.5 µM
Procedure, shortened: as §1

Hek293T = assay: as above; conditions: Gynecologic cancer cell panel viability, ATPlite luminescence, 48 h, control line for the selectivity index; series mostly up to 57.5 µM
Procedure, shortened: as §1

JEG-3 = assay: as above; conditions: Gynecologic cancer cell panel viability, ATPlite luminescence, 48 h; series mostly up to 57.5 µM
Procedure, shortened: as §1

PA-1 = assay: as above; conditions: Gynecologic cancer cell panel viability, ATPlite luminescence, 48 h; series mostly up to 57.5 µM
Procedure, shortened: as §1

Tov-21-G = assay: as above; conditions: Gynecologic cancer cell panel viability, ATPlite luminescence, 48 h; series mostly up to 57.5 µM
Procedure, shortened: as §1

Tov112D = assay: as above; conditions: Gynecologic cancer cell panel viability, ATPlite luminescence, 48 h; series mostly up to 57.5 µM
Procedure, shortened: as §1

OV90 = assay: as above; conditions: Gynecologic cancer cell panel viability, ATPlite luminescence, 48 h; series mostly up to 57.5 µM
Procedure, shortened: as §1

[1] = qHTS assay to identify inhibitors of the type 1 interferon - major histocompatibility complex class I in skeletal muscle: Counter screen cell viability and HiBit confirmation (AID 1347412); conditions: iHSKM muscle cells + IFN-b, HiBiT or CellTiter-Glo, 24 h; note: nearly all actives have a fitted effect of over 60% in size
Procedure, shortened: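 Luminescence read-out: Nano-Glo HiBiT lytic signal from C-terminally HiBiT-tagged HLA-B in CRISPR-edited human myoblasts, plus CellTiter Glo ATP as viability counter screen. IFN-beta 4.0 ng/ml; 24 hrs treatment at 37 C, 5% CO2.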

SKOV3 = assay: Primary qHTS to identify gynecologic anti-cancer compounds using libraries of approved drugs and bioactive compounds (AID 1345084); conditions: Gynecologic cancer cell panel viability, ATPlite luminescence, 48 h; series mostly up to 57.5 µM; note: nearly all actives have a fitted effect of over 55% in size
Procedure, shortened: as §1

CASKI = assay: as above; conditions: Gynecologic cancer cell panel viability, ATPlite luminescence, 48 h; series mostly up to 57.5 µM
Procedure, shortened: as §1
% is set by controls: 0 for no effect and ±100 for the full control effect; potency is the fitted concentration of half-maximal effect.

CN1CC2CN(c3ccc4oc5ccccc5c(=O)c4c3)CC2C1 (stereo not drawn)
inactive: Potency (CAOV3) | Potency (Es-2) | Potency (HeLa) | Potency (Hek293T) | Potency (JEG-3) | Potency (PA-1) | Potency (Tov-21-G) | Potency (Tov112D)

Cc1[nH]c2ccc(F)cc2c1-c1nc2c3cccnc3c3ncccc3c2[nH]1
active: Potency (CAOV3) 3.98 µM | Potency (Es-2) 14.1 µM | Potency (OV90) 5.62 µM | Potency (PA-1) 7.94 µM | Potency (Tov112D) 3.98 µM
inactive: Potency (HeLa) | Potency (JEG-3) | Potency (Tov-21-G)

CN(C)CC1CCn2c(c(C3=C(c4cn(C)c5ccccc45)C(=O)NC3=O)c3ccccc32)C1 (stereo not drawn)
inactive: Potency (Hek293T) | Potency (JEG-3) | Potency (Tov112D)
active: Potency (CAOV3) 22.4 µM | Potency (OV90) 12.6 µM

COc1ccc(Oc2c(Cl)cnn(-c3cc(C)cc(C)c3)c2=O)cc1
active: Potency (CAOV3) 28.2 µM
inactive: Potency (Es-2) | Potency (HeLa) | Potency (Hek293T)

COc1ccc(CNc2nc(N(CCO)CCO)nc3c2ncn3C(C)C)cc1
active: Potency (Es-2) 22.4 µM | Potency ([1]; HiBiT) 5.57 µM
inactive: Potency (CAOV3) | activity change, negative = inhibition ([1]; Viability, at 45.9 µM (top of the series)) 13%

CC(C)NC(=O)COc1cccc(-c2nc(Nc3ccc4[nH]ncc4c3)c3ccccc3n2)c1
active: Potency (CAOV3) 25.1 µM | Potency (HeLa) 17.8 µM
inactive: Potency (JEG-3) | Potency (OV90)

Cc1nc(-c2cn3c(n2)-c2ccc(-c4cnn(C(C)(C)C(N)=O)c4)cc2OCC3)n(C(C)C)n1
inactive: Potency (Es-2) | Potency (HeLa) | Potency (Tov112D)
active: Potency (CAOV3) 35.5 µM | Potency (Hek293T) 15.8 µM | Potency (SKOV3) 0.631 µM | Potency (Tov-21-G) 11.2 µM

Cc1cc(N2CCN(C(=O)Oc3ccc(-c4ccccc4)cn3)CC2)c2ccccc2n1
inactive: Potency (CAOV3) | Potency (HeLa) | Potency (Tov-21-G) | Potency (Tov112D)

CNS(=O)(=O)c1ccccc1Nc1nc(Nc2ccc(N3CCN(C)CC3)cc2OC)ncc1Br
active: Potency (CAOV3) 2.24 µM | Potency (CASKI) 7.94 µM | Potency (Hek293T) 14.1 µM | Potency (PA-1) 2 µM | Potency (Tov112D) 12.6 µM

Cn1cc(-c2ccc(S(=O)(=O)n3ccc(/C=C/C(=O)Nc4ccccc4N)c3)cc2)cn1
active: Potency (CAOV3) 17.8 µM | Potency (Es-2) 8.91 µM | Potency (HeLa) 10 µM | Potency (JEG-3) 10 µM | Potency (OV90) 15.8 µM | Potency (PA-1) 7.08 µM | Potency (Tov112D) 4.47 µM

N#Cc1ccc(Nc2nc(-c3ccc(O)cc3O)cs2)cc1C(F)(F)F
active: Potency (CASKI) 20 µM | Potency (Es-2) 14.1 µM | Potency (HeLa) 7.94 µM | Potency (PA-1) 8.91 µM | Potency (SKOV3) 8.91 µM | Potency (Tov-21-G) 5.01 µM | Potency (Tov112D) 7.94 µM

CCCCCCCCn1cc(CN(CC)CC)c2cc(-c3cnc(N)nc3)ccc21
inactive: Potency (CASKI) | Potency (HeLa) | Potency (Hek293T) | Potency (JEG-3)

CCOC(=O)c1cnc2ccc(-c3cncc(NS(=O)(=O)c4ccccc4)c3)cn12
active: Potency (CASKI) 2 µM | Potency (Es-2) 3.16 µM | Potency (HeLa) 1.58 µM | Potency (Hek293T) 1.78 µM | Potency (JEG-3) 7.08 µM | Potency (OV90) 11.2 µM | Potency (PA-1) 1.78 µM | Potency (SKOV3) 31.6 µM | Potency (Tov-21-G) 4.47 µM | Potency (Tov112D) 1.41 µM

CC(C)n1nc(C#Cc2ccccc2)c2c(N)ncnc21
inactive: Potency (CASKI) | Potency (Es-2) | Potency (HeLa) | Potency (Hek293T) | Potency (OV90) | Potency (PA-1)

C=C1CO[C@@]2(O[C@H]3CC4C5CC=C6C[C@@H](O)C[C@@H](O[C@@H]7OC[C@H](O)[C@H](O[C@@H]8OC[C@@H](O)[C@H](O)[C@H]8O)[C@H]7O[C@@H]7O[C@@H](C)[C@H](OC(C)=O)[C@@H](OC(C)=O)[C@H]7OC(C)=O)[C@]6(C)C5CC[C@]4(C)[C@@H]3[C@@H]2C)[C@@H](O)[C@H]1OC1OC(C)C(O)C(O)C1O (stereo partly drawn)
inactive: activity change, negative = cytotoxicity (CASKI) -16.5% [at 6.55 µM] | activity change, negative = cytotoxicity (Es-2) -0.0762% [at 6.55 µM] | activity change, negative = cytotoxicity (HeLa) -7.77% [at 6.55 µM] | activity change, negative = cytotoxicity (Hek293T) -3.45% [at 6.55 µM] | activity change, negative = cytotoxicity (JEG-3) -10.9% [at 6.55 µM]
active: Potency (OV90) 2.82 µM | Potency (PA-1) 3.55 µM | Potency (Tov112D) 3.55 µM

C/C(=N\N=C(N)N)c1cc(NC(=O)CCCCCCCCC(=O)Nc2cc(/C(C)=N/N=C(N)N)cc(/C(C)=N/N=C(N)N)c2)cc(/C(C)=N/N=C(N)N)c1
inactive: Potency (CASKI) | Potency (HeLa) | Potency (Hek293T) | Potency (JEG-3) | Potency (Tov112D)

O=C1C(Cc2ccc(O)cc2)N2C(=O)CCN(C(=O)NCc3ccccc3)C2CN1Cc1cccc2ccccc12 (stereo not drawn)
active: Potency (Es-2) 8.91 µM | Potency (SKOV3) 20 µM | Potency (Tov-21-G) 7.94 µM
inactive: Potency (CASKI) | Potency (JEG-3)

CC(C)=CCC/C(C)=C/COCC1OC(n2ccc(=O)[nH]c2=O)C(O)C1O (stereo not drawn)
inactive: Potency (CASKI) | Potency (Es-2) | Potency (HeLa) | Potency (Hek293T) | Potency (JEG-3) | Potency (PA-1) | Potency (SKOV3) | Potency (Tov-21-G) | Potency (Tov112D)

Cc1nnc(C[C@@H]2C=C(c3ccc(Cl)cc3)c3ccccc3-n3c(C)nnc32)o1
inactive: Potency (CASKI)
active: Potency (Es-2) 12.6 µM | Potency (OV90) 20 µM

Source: PubChem BioAssay (NCATS)
